USP2a inhib = inhibitors of human ubiquitin-specific protease USP2a. O75604. USP2a enzymatic assay, qHTS inhibition. Potency, µM (series often up to 38.3 µM), for the others: at the highest dose activity change, negative = inhibition, usual class: inhibitors. 0.1% of 60,000 active. AID 927; also: nearly all actives have a fitted effect of over 60% in size
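Inhibition is measured in a cell-free coupled assay with 20 nM USP2 core, 20 nM Ub-PLA2 and 20 uM NBD C6-HPC, 2.5 h incubation. Activity normalized to NEM control.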
Caspase-7 inhib = blocks human caspase-7 allosterically or competitively. Potency, µM (series often up to 57.5 µM), without a hit: at the top dose activity change, negative = inhibition, most hits filed as inhibitors. P55210. recombinant caspase-7, Ac-DEVD-AFC fluorescence rate. 0.02% of 75,000 active. AID 889; active = well fitted inhibition curve with a large enough effect in the main read-out, with a control signal flat, not every such curve was filed as active; inconclusive = small, poorly fitted or top-dose-only effect, or a change in a side signal; also: % of control where 0% means no effect
Target sequence (P55210 24-198 limits assumed): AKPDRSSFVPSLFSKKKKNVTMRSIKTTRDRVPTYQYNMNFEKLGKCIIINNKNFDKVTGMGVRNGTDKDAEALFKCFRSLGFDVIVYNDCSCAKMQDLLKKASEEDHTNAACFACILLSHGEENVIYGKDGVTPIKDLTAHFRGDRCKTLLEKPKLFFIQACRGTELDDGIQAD
Target sequence (P55210 207-303 limits assumed): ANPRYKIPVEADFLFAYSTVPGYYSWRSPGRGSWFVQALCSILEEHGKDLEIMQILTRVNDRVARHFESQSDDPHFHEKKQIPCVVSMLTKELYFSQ
HEK293 cAMP cs = counter-screen for TSHR agonists: cAMP increase in parental HEK293; AID 938; Potency, µM (series often up to 57.1 µM), for inactives: at the highest dose activation, most hits filed as activators; parental HEK293 CNG cAMP sensor, membrane potential fluorescence; 2.5% of 73,000 active; also: % of control where 0% means no effect; nearly all actives have a fitted effect of over 55% in size
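Counterscreen for endogenous-receptor signalling: CNG-channel HEK 293 cells report cAMP rise by membrane depolarization. After 60 min dye equilibration with 100 uM RO 20-1724, compounds incubated 30 min before bottom-read fluorescence at 590 nm.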
CRE Fsk mod = alters forskolin-stimulated CRE reporter signaling in CHO cells. CHO CRE-bla reporter (cAMP response element driving beta-lactamase), forskolin EC10, beta-lactamase ratio. Potency, µM (top dose mostly 38.2 µM), for the others: at the highest dose activity change, negative = inhibition, most hits filed as activators. 2.5% of 71,000 active; active = well fitted activation curve with a large enough effect in the signal ratio, with a control signal flat, not every such curve was filed as active; inconclusive = small, poorly fitted or top-dose-only effect, or effect the other way, or a change in a side signal; the % refers to the signal ratio; also: % of control where 0% means no effect
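CRE-bla CHO cells stimulated with EC10 NKH 477 (water-soluble forskolin) and compound titrations, 3 h at 37C; beta-lactamase read with CCF4 after 2 h at room temperature. Activity from 460/530 nm emission ratio, AC50 values for positive or negative modulation.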
TSHR agonist = TSH receptor (human) agonism; P16473; HEK293-CNG-TSHR cells (CNG channel as cAMP sensor), membrane potential dye, cAMP; Potency, µM (series often up to 57.1 µM), for the others: top-dose activation, hits mostly activators; 0.48% of 73,000 active; AID 926; active = well fitted activation curve with a large enough effect in the main read-out, with a control signal flat, not every such curve was filed as active; inconclusive = small, poorly fitted or top-dose-only effect, or a change in a side signal; inactive = no such curve, though single readings can be large or run the other way; % of control where 0% means no effect;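 also: the control signal comes from parental cells without the receptor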
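cAMP rise detected as CNG-channel membrane depolarization by fluorescent dye (emission 590 nm), 30 min after compound, following 60 min dye loading containing 100 uM RO 20-1724 at room temperature. Cells: TSHR/CNG HEK 293, with parental CNG HEK 293 as control.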
Casp1 inh = allosteric or competitive inhibitors of human caspase-1 | P29466 | Caspase-1 enzyme, Ac-WEHD-AFC fluorogenic rate | Potency, µM (series often up to 57.5 µM), without a hit: top-dose activity change, negative = inhibition, actives largely listed as inhibitors | 0.03% of 75,000 active | AID 900;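 also: plate controls were vehicle for no effect and no substrate for full effect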
Target sequence (P29466 120-297 limits assumed): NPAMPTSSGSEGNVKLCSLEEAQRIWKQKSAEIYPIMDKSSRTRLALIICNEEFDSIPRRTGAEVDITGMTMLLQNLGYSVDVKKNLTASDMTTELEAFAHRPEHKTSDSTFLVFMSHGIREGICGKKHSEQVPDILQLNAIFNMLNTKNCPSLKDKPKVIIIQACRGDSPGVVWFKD
Target sequence (P29466 317-404 limits assumed): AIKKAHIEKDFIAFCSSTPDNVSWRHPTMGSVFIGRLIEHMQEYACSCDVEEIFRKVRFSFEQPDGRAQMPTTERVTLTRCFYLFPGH
Starred values were filed as active, the others as inactive; [ ] = another dose, or the depositor's remark. Most compounds without a hit are left out; they make up all but 5% or so of the library. Unless noted, calls follow the shape of the dose curve; as a rule, active = well fitted curve in the direction sought with a large enough effect; inconclusive = small, poorly fitted or top-dose-only effect, or another doubt; inactive = no such curve, though single readings can be large; an effect the other way counts as inactive or inconclusive. Potency is read from the fitted curve at half-maximal effect.

What do the screens show for `COc1ccc(C(=O)N2CCC3(CCCN(C(=O)Nc4cccc(C#N)c4)C3)CC2)cc1`?
USP2a inhib: 142%; Caspase-7 inhib: -2%; HEK293 cAMP cs: 11%; CRE Fsk mod: -12%; TSHR agonist: 25µM*; Casp1 inh: -2%

What do the screens show for `Cc1ccc(C)c2[nH]c(=O)c(CN(CC3CCCO3)C(=O)NC3CCCCC3)cc12` (stereo unspecified)?
Caspase-7 inhib: 0%; HEK293 cAMP cs: 4µM*; CRE Fsk mod: -2%; TSHR agonist: inconclusive; Casp1 inh: -1%

What do the screens show for `COc1ccc(C(=O)NC2CCN(S(=O)(=O)Cc3ccccc3)CC2)c(OC)c1`?
USP2a inhib: -7%; Caspase-7 inhib: 6%; HEK293 cAMP cs: 10µM*; CRE Fsk mod: -1%; TSHR agonist: inconclusive; Casp1 inh: -1%

What do the screens show for `Cc1cc(Cl)ccc1Nc1sc(C(=O)c2cc3cc(Cl)ccc3o2)c(N)c1C#N`?
Caspase-7 inhib: -8%[11.5 µM]; HEK293 cAMP cs: 13%[11.4 µM]; CRE Fsk mod: inconclusive; TSHR agonist: -3%[11.4 µM]; Casp1 inh: -3%[11.5 µM]

How did CCNc1ncc2ncc(=O)n(Cc3cccs3)c2n1 do in these assays?
USP2a inhib: -15%; Caspase-7 inhib: -13%; HEK293 cAMP cs: inconclusive; CRE Fsk mod: inconclusive; TSHR agonist: inconclusive; Casp1 inh: -7%

How did Cc1nn(-c2ccccc2C(=O)O)c(=O)c2ccccc12 do in these assays?
USP2a inhib: -3%; Caspase-7 inhib: 1%; HEK293 cAMP cs: -3%; CRE Fsk mod: inconclusive; TSHR agonist: 10µM*; Casp1 inh: -1%

How did O=C(CSc1nnnn1C1CCCC1)N1CCCc2ccccc21 do in these assays?
USP2a inhib: 7%; Caspase-7 inhib: -2%; HEK293 cAMP cs: inconclusive; CRE Fsk mod: 2%; TSHR agonist: inconclusive; Casp1 inh: 1%

How did S=C1NC=NC2N=CNC12 (stereo unspecified) do in these assays?
Caspase-7 inhib: 2%; HEK293 cAMP cs: 19%; CRE Fsk mod: 29%; TSHR agonist: inconclusive; Casp1 inh: 0%

Results for COCCn1c(=O)c(-c2ccc(Cl)cc2)nc2cncnc21 ?
USP2a inhib: 12%; Caspase-7 inhib: inconclusive; HEK293 cAMP cs: inconclusive; CRE Fsk mod: 10µM*; TSHR agonist: inconclusive; Casp1 inh: inconclusive

How did O=C(O)c1[nH]c2c([N+](=O)[O-])cc([N+](=O)[O-])cc2c1C(=O)O do in these assays?
Caspase-7 inhib: 2%[11.5 µM]; HEK293 cAMP cs: 18%[11.4 µM]; CRE Fsk mod: inconclusive; TSHR agonist: 9%[11.4 µM]; Casp1 inh: 1%[11.5 µM]

How did Cc1nc2ccccc2n1S(=O)(=O)c1ccc(S(=O)(=O)N2CCCCCC2)cc1 do in these assays?
USP2a inhib: 1%; Caspase-7 inhib: -1%; HEK293 cAMP cs: 2%; CRE Fsk mod: -1%; TSHR agonist: -1%; Casp1 inh: 3%

Results for COc1ccc(C(=O)[C@H]2[C@H]3[C@@H](C(=O)[C@@H]4OC[C@H]3O4)[C@H]3C=Cc4ccccc4N32)c(OC)c1 ?
HEK293 cAMP cs: 8%; CRE Fsk mod: -21%; TSHR agonist: -4%

What do the screens show for `COc1nnc(-c2ccc(C)c(S(=O)(=O)NCCO)c2)c2ccccc12`?
USP2a inhib: 17%; Caspase-7 inhib: 1%; HEK293 cAMP cs: 18%; CRE Fsk mod: inconclusive; TSHR agonist: 27%; Casp1 inh: -2%

What do the screens show for `CCOC(=O)N1CCN(c2cc(NCCC(=O)O)c3c4c(onc24)-c2ccccc2C3=O)CC1`?
USP2a inhib: 15%; Caspase-7 inhib: -12%; HEK293 cAMP cs: -16%; CRE Fsk mod: inconclusive; TSHR agonist: -18%; Casp1 inh: inconclusive

How did Cc1c(CCC(=O)O)c(=O)oc2cc3occ(-c4ccc(F)cc4)c3cc12 do in these assays?
USP2a inhib: 26%; Caspase-7 inhib: -1%; HEK293 cAMP cs: -8%; CRE Fsk mod: 10µM*; TSHR agonist: -2%; Casp1 inh: -9%

Results for COCCOC(=O)c1c(C)oc2ccc(NS(=O)(=O)c3ccccc3)cc12 ?
USP2a inhib: 80%; Caspase-7 inhib: -3%; HEK293 cAMP cs: 10%; CRE Fsk mod: inconclusive; TSHR agonist: 7%; Casp1 inh: -4%

How did COc1ccc2c(CSc3nc4nc(C)cc(C)n4n3)cc(=O)oc2c1 do in these assays?
USP2a inhib: 31%; Caspase-7 inhib: -5%; HEK293 cAMP cs: 1%; CRE Fsk mod: 10µM*; TSHR agonist: 4%; Casp1 inh: -4%

Results for COC(=O)[C@@]1(Cc2ccc(F)cc2)[C@H]2c3cc(C(=O)N(C)C)n(Cc4ccc(C)o4)c3C[C@H]2CN1C(=O)c1ccccc1 ?
Caspase-7 inhib: -4%; HEK293 cAMP cs: 3.2µM*; CRE Fsk mod: 1%; TSHR agonist: inconclusive; Casp1 inh: -4%

How did Cc1ccc(C)c(NS(=O)(=O)c2cc(C(=O)O)ccc2Cl)c1 do in these assays?
Caspase-7 inhib: -1%; HEK293 cAMP cs: -17%; TSHR agonist: 5%; Casp1 inh: -2%

Results for Cc1ccc(-c2nnn(CC(=O)NCC3COCCO3)n2)o1 (stereo unspecified) ?
USP2a inhib: 0%; Caspase-7 inhib: 1%[0.00368 µM]; HEK293 cAMP cs: 3%; CRE Fsk mod: inconclusive; TSHR agonist: -6%; Casp1 inh: 0%

How did CCOC(=O)N1CCC(NC(=O)c2cc3c(-c4cccc(OC)c4)nn(C)c3s2)CC1 do in these assays?
USP2a inhib: 40%; Caspase-7 inhib: -3%; HEK293 cAMP cs: -1%; CRE Fsk mod: inconclusive; TSHR agonist: 10%; Casp1 inh: -6%

How did COCCNc1nc(C(C)(C)C)nc2c1nnn2Cc1ccccc1Cl do in these assays?
USP2a inhib: 3%; Caspase-7 inhib: -3%; HEK293 cAMP cs: 2.5µM*; CRE Fsk mod: 3%; TSHR agonist: inconclusive; Casp1 inh: -2%

How did COC(=O)c1cc(COc2ccc3oc(C)c(C(=O)OC)c3c2)c(C)o1 do in these assays?
USP2a inhib: -6%; Caspase-7 inhib: -4%; HEK293 cAMP cs: 16µM*; CRE Fsk mod: 5µM*; TSHR agonist: inconclusive; Casp1 inh: -4%

Results for CCNc1nc(CC)nc2c1oc1ccccc12 ?
USP2a inhib: 4%; Caspase-7 inhib: -2%; HEK293 cAMP cs: 7%; CRE Fsk mod: 7.9µM*; TSHR agonist: 11%; Casp1 inh: 0%

What do the screens show for `CCCCC(=O)Nc1nn(C)c2nc3c(C)cccc3cc12`?
USP2a inhib: 3%; Caspase-7 inhib: inconclusive; HEK293 cAMP cs: 8%; CRE Fsk mod: inconclusive; TSHR agonist: -1%; Casp1 inh: inconclusive

How did Cc1cc(NC(=O)CSc2nc(-c3cccs3)cc(C(F)(F)F)n2)no1 do in these assays?
Caspase-7 inhib: 3%; HEK293 cAMP cs: 18%; CRE Fsk mod: 3.2µM*; TSHR agonist: 9%; Casp1 inh: 1%

Screening results (PubChem BioAssay)
